# Screens from PubChem BioAssay.
# HT1080 IDH1KD tx: qHTS for induction of synthetic lethality in tumor cells producing 2HG: qHTS for the HT-1080-IDH1KD cell line. HT-1080 IDH1 knockdown viability, ATP luminescence, 48 h. Potency, µM (highest dose often 46.1 µM), for the others: at the top dose activity, negative = toxicity, usual class: cytotoxic. actives 2% (n = 360,000);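 further: potency means the concentration at half of the fitted maximal effect; 0% = DMSO wells and -100% = cell-free medium wells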
#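 Cytotoxicity counter-line: IDH1KD HT-1080, 48 h, CellTiter-Glo. Curves classed by r2, magnitude and activity.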
# TDP1 cell noCPT: qHTS for Inhibitors of human tyrosyl-DNA phosphodiesterase 1 (TDP1): qHTS in cells in absence of CPT | DT40 Tdp1-/- hTDP1 cells, no CPT, ATP luminescence, 48 h | Potency, µM (top dose mostly 46.2 µM), inactives show at the highest dose activity change, negative = growth inhibition, hits mostly inhibitors | actives 15% (n = 420,000) | AID 686978, 2013; further: potency means the concentration at half of the fitted maximal effect; nearly all actives have a fitted effect of over 55% in size
#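 Seeded 400 DT40-hTDP1 cells/well (vehicle DMSO, no 20 nM CPT); pinned compounds; ≥48 hr at 37 °C; CellTiter-Glo luminescence as viability measure.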
# HT1080-NT tox: qHTS for induction of synthetic lethality in tumor cells producing 2HG: qHTS for the HT-1080-NT fibrosarcoma cell line. HT-1080-NT fibrosarcoma viability, CellTiter-Glo ATP luminescence, 48 h. Potency, µM (doses to about 46.1 µM), without a hit: top-dose activity, negative = less viability, hits mostly cytotoxic. actives 1.6% (n = 360,000);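 further: NT is the 2HG producing partner of a matched IDH1 knockdown line; potency means the concentration at half of the fitted maximal effect; 0% = DMSO-treated cells and -100% = media-only wells without cells; nearly all actives have a fitted effect of over 55% in size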
#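 HT-1080-NT fibrosarcoma cells (2HG-overproducing), 750 cells/well in RPMI with 5% FBS, dosed after 2 h and incubated 48 h at 37C. CellTiter-Glo luminescence normalized to DMSO and no-cell wells; concentration-response curves fitted and classed.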
# IL-1B inflam inh: qHTS for Inhibitors of Inflammasome Signaling: IL-1-beta AlphaLISA Primary Screen. actives 4.7% (n = 360,000). activity change, % at 57.5 µM. THP-1 LPS/ATP IL-1B secretion, AlphaLISA, 16 h; stronger effect = lower value; in the data active means activity change below about -50%; inconclusive means mostly about -30% to -49%
#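 Secreted IL-1B measured by AlphaLISA bead assay after 16 h compound exposure of THP-1 cells; compounds (final up to 57.5 uM) added 1 h before LPS (250 ng/mL) and ATP (1.25 mM) stimulation; lower signal means less secretion.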
# TDP1 cell CPT: qHTS for Inhibitors of human tyrosyl-DNA phosphodiesterase 1 (TDP1): qHTS in cells in presence of CPT. chicken DT40 Tdp1-/-;hTDP1 cells + 20 nM CPT, ATP luminescence, 48 h. Potency, µM (series often up to 46.2 µM), without a hit: at the top dose activity change, negative = growth inhibition, hits mostly inhibitors. actives 12% (n = 420,000). AID 686979, 2013; further: potency means the concentration at half of the fitted maximal effect; nearly all actives have a fitted effect of over 55% in size
#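 Chicken DT40 Tdp1-/- cells stably complemented with human TDP1 were seeded at 400 cells/well in medium containing 20 nM camptothecin, exposed to pin-transferred compounds, and grown at 37 °C for at least 48 hr. Viability was read as ATP luminescence.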
# * marks the source's active call; other numbers are inactive results; ? = inconclusive; . = no result given; ! = not confirmed by another sample. Compounds with a hit are over-represented: about 19% of the library has one in this group of screens. Unless noted, the call rests on the fitted dose curve; in most records, active means well fitted curve in the direction sought with a large enough effect; inconclusive means small, poorly fitted or top-dose-only effect, or another doubt; inactive means no such curve, though single readings can be large; an effect the other way counts as inactive or inconclusive. Unless noted, on the % scale 0 is the no-effect control and ±100 the full control effect.
SMILES,HT1080 IDH1KD tx,TDP1 cell noCPT,HT1080-NT tox,IL-1B inflam inh,TDP1 cell CPT
COC(=O)c1cn(NC(=O)c2cnccn2)c(=O)c2ccccc12,?,7.3µM*,?,170,7.3µM*
O=C(NCC1CCCO1)c1cccc(Oc2ccc([N+](=O)[O-])cc2Cl)c1 (configuration not stated),-5%,21µM*,-7%,6,?
Clc1ccc2nnnc(-c3ccccc3)c2c1,?,4.1µM*,?,-100*,3.3µM*
C=CC[C@@H](Cc1ccc(F)cc1)C(=O)OC[C@@H]1CCCN1C(=O)[C@H](CC=C)CC(=O)NCCO,2%,?,24%,6,?
Cc1ccc2cc(CN(CC3CCCO3)C(=S)NCc3ccco3)c(=O)[nH]c2c1 (configuration not stated),-12%,-14%,-2%,?,-2%
Cc1nnc2ccc(-c3cccc(NS(=O)(=O)c4ccccc4[N+](=O)[O-])c3)nn12,?,15µM*,?,32,23µM*
O=C(Nc1nnc(-c2cccs2)o1)c1cccc(F)c1,?,7.3µM*,-23%,65,4.6µM*
O=C(O)c1ccccc1/C=N/NC(=S)NCc1ccccc1,14%,-10%,?,18,-13%
CCN(c1ccccc1)S(=O)(=O)c1ccc(C(=O)N2CCOCC2)cc1,8%,-1%,11%,7,-13%
CC(C)(C)NC(=O)[C@@H]1C[C@@H]2CCCC[C@@H]2CN1C[C@@H](O)[C@H](Cc1ccccc1)NC(=O)[C@H](CC(N)=O)NC(=O)c1ccc2ccccc2n1,23µM*,15µM*,21µM*,-61*!,?
O=C(NCc1ccccc1)c1onc(CSc2ccccc2)c1C(=O)NCC1CC1,-1%,21µM*,-16%,-52*,13µM*
COc1cc(NC(=O)c2ccc([N+](=O)[O-])o2)ccc1NC(=O)c1cccs1,-19%,3.7µM*,-15%,-90*,2.3µM*
CCC(Sc1nnc(C)n2c1cc1sccc12)C(=O)Nc1ccccc1F (configuration not stated),.,21µM*,.,.,?
O=C(NCC(c1ccco1)N1CCCC1)c1ccc(S(=O)(=O)Nc2ccccc2F)cc1 (configuration not stated),15%,-29%,7%,3,-20%
CCC(CC)C1C(C#N)=C(N)Oc2n[nH]c(C)c21 (configuration not stated),11µM*,16µM*,11µM*,-88*,18µM*
Cc1cccc(CNC(=O)c2oc3c(c2C)-c2nn(Cc4ccccc4Cl)cc2CC3)c1,.,21µM*,.,.,?
COc1ccc(C(=O)N/N=C/c2ccccc2C(=O)O)cc1OC,14%,-20%,12%,0,-5%
COC(=O)c1[nH]c(C)c(/C(O)=C2\C(=O)C(=O)N(CCN3CCOCC3)C2c2ccco2)c1C (configuration not stated),19%,-9%,9%,14,21%
CN1CCN(C(=O)/C(=C\c2cccs2)NC(=O)c2ccco2)CC1,-2%,-20%,7%,2,0%
COCCNC(=O)C1CC2Cn3c(nc4ccccc43)C2N1C (configuration not stated),8%,-2%,12%,12,-2%
C#CCOCCOCCOCCNc1nc(N2CCN(C(=O)CCCCCCCCCCNC(=O)[C@H]([C@@H](C)CC)n3cc(CCCCN=C(N)N)nn3)CC2)nc(N2CCN(C(=O)CCCCCCCCCCNC(=O)[C@H](CCCCN)n3cc(C)nn3)CC2)n1,?,8.2µM*,?,-112*,23µM*
COc1ccc(/C=C/C(=O)OCC(=O)NCCc2ccccc2)c(OC)c1,11%,21µM*,5%,5,?
O=C(CSc1nnc(NC(=O)C2CC2)s1)NCc1ccc(F)cc1,-5%,-17%,-1%,4,-10%
Cc1ccc2c(=O)cc(C(=O)Nc3sc4c(c3C(=O)NCc3ccco3)CCCC4)oc2c1C,.,5%,.,.,5%
NC(=O)NC(=O)COC(=O)/C=C/c1cccc(Br)c1,3%,-7%,4%,22,0%
SMILES,HT1080 IDH1KD tx,TDP1 cell noCPT,HT1080-NT tox,IL-1B inflam inh,TDP1 cell CPT
CCN(C(=O)CCc1nc(-c2ccc(C)cc2)no1)c1cc(C)ccc1C,.,23µM*,.,.,18µM*
COc1ccc(CCNC(=O)CCc2ccccc2)cc1OC,4%,-26%,20%,.,3%
COCOCCn1cc(CN2CCS(=O)(=O)N(Cc3ccc(-c4ccc(Cl)nc4)cc3)C(CC(C)C)C2=O)nn1 (configuration not stated),2%,?,-26%,-7,?
O=C(N[C@@H](Cc1ccc(O)cc1)C(=O)O)c1ccc(C(F)(F)F)cc1,16%,0%,24%,-6,3%
COc1ccc(CN(C(=O)CNC(=O)c2ccco2)C(C(=O)NCC2CCCO2)c2ccccc2)cc1 (configuration not stated),4%,-9%,0%,-16,-3%
CCN1C(=O)C(=CC=CN(C)c2ccccc2)SC1=S,11%,?,10%,-13,?
COc1cccc(-c2cc(N3C(=O)Nc4ccccc4N3O)n[nH]2)c1,10%,4%,11%,14,-23%
Cc1cccc(-c2nc(CN3CCCC(C(=O)NC4CCCC4)C3)c(C)o2)c1 (configuration not stated),?,12µM*,?,-24,?
COC(=O)c1[nH]c2cccc(OC)c2c1NC(=O)CCN1CCN(c2ccccc2OC)CC1,?,13µM*,-10%,-1,10µM*
Cc1nc2ccc(S(=O)(=O)N(CC(=O)Nc3ccc(Cl)cc3)Cc3ccccc3)cc2s1,.,15µM*,.,.,?
Cc1ccc(Nc2nc3nonc3[nH]c2=O)cc1Cl,?,26µM*,?,-17,16µM*
CC(C)c1ccc(N(CC(=O)NCCCN2CCOCC2)S(=O)(=O)c2ccccc2)cc1,2%,26µM*,0%,7,18µM*
O=C1NCC(Nc2ccc(Cl)cc2)C(=O)N1 (configuration not stated),-9%,1%,8%,13,-4%
S=C1NC2=C(CCC/C2=C\c2ccccc2)C(c2ccccc2)N1 (configuration not stated),3%,15µM*,4%,-1,?
Cc1ccc(NCc2nnc(SCc3ccc(C#N)cc3)n2Cc2ccco2)c(C)c1,-17%,23µM*,-10%,-8,?
CC1CN(CCOCCSc2ccc(Cl)cc2)CC(C)O1 (configuration not stated),-1%,?,-2%,0,-21%
